# Reference: the supplement of paper PMC8728848
# The sample as a whole holds a higher share of the strongest signals than the screen did.
# Legend:
# Assay in all cases: glycan array binding signal (z-score within array); higher = stronger binding
# Details in all cases: glycan notation: IUPAC condensed, linker removed
# [1] = molecular target: GlcNAc(a1-4)Gal(b1-4)GlcNAc(b1-3)Gal(b1-4)GlcNAc
# Procedure, shortened: (§1)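 Negative Z-scores can be read as non-binding. The Z-score is calculated within each array and then averaged across arrays of one protein sequence at different concentrations or buffers and across linkers. Arrays, 3228 in all, were curated from the Consortium for Functional Glycomics database and kept only where the protein sequence was available.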
# [2] = molecular target: GlcNAc(a1-4)Gal(b1-4)GlcNAc(b1-3)Gal(b1-4)GlcNAc(b1-3)Gal(b1-4)GlcNAc
# Procedure, shortened: as §1
# [3] = molecular target: GlcNAc(b1-2)Man(a1-3)[GlcNAc(b1-2)Man(a1-6)]Man(b1-4)GlcNAc(b1-4)GlcNAc
# Procedure, shortened: as §1
# [4] = molecular target: GlcNAc(b1-3)Gal(b1-4)GlcNAc(b1-3)Gal(b1-4)GlcNAc(b1-2)[GlcNAc(b1-3)Gal(b1-4)GlcNAc(b1-3)Gal(b1-4)GlcNAc(b1-6)]Man(a1-6)[GlcNAc(b1-3)Gal(b1-4)GlcNAc(b1-3)Gal(b1-4)GlcNAc(b1-2)Man(a1-3)]Man(b1-4)GlcNAc(b1-4)[Fuc(a1-6)]GlcNAc
# Procedure, shortened: as §1
# [5] = molecular target: GlcNAc(b1-3)Gal(b1-4)GlcNAc(b1-6)[Gal(b1-3)]GalNAc
# Procedure, shortened: as §1
# GlcNAc(b1-4)GlcNAc = molecular target: GlcNAc(b1-4)GlcNAc
# Procedure, shortened: as §1
# [6] = molecular target: GlcNAc(b1-4)GlcNAc(b1-4)GlcNAc
# Procedure, shortened: as §1
# [7] = molecular target: GlcNAc(b1-4)GlcNAc(b1-4)GlcNAc(b1-4)GlcNAc(b1-4)GlcNAc
# Procedure, shortened: as §1
# [8] = molecular target: GlcNAc(b1-4)GlcNAc(b1-4)GlcNAc(b1-4)GlcNAc(b1-4)GlcNAc(b1-4)GlcNAc
# Procedure, shortened: as §1
# [9] = molecular target: Man(a1-2)Man(a1-3)[Man(a1-3)[Man(a1-6)]Man(a1-6)]Man(b1-4)GlcNAc(b1-4)GlcNAc
# Procedure, shortened: as §1
# [10] = molecular target: Neu5Ac(a2-3)Gal(b1-3)GlcNAc(b1-2)Man
# Procedure, shortened: as §1
# [11] = molecular target: Neu5Ac(a2-3)Gal(b1-3)GlcNAc6S
# Procedure, shortened: as §1
# [12] = molecular target: Neu5Ac(a2-3)Gal(b1-4)GlcNAc
# Procedure, shortened: as §1
# [13] = molecular target: Neu5Ac(a2-3)Gal(b1-4)[Fuc(a1-3)]GlcNAc
# Procedure, shortened: as §1
# [14] = molecular target: Neu5Ac(a2-3)Gal6S(b1-4)GlcNAc
# Procedure, shortened: as §1
# [15] = molecular target: Neu5Ac(a2-6)Gal(b1-4)GlcNAc(b1-2)Man(a1-6)[Gal(b1-4)GlcNAc(b1-2)Man(a1-3)]Man(b1-4)GlcNAc(b1-4)GlcNAc
# Procedure, shortened: as §1
# [16] = molecular target: Neu5Ac(a2-6)Gal(b1-4)GlcNAc(b1-3)Gal(b1-4)GlcNAc
# Procedure, shortened: as §1
# [17] = molecular target: Neu5Ac(a2-6)GlcNAc(b1-4)GlcNAc(b1-4)GlcNAc
# Procedure, shortened: as §1
# [18] = molecular target: Neu5Ac9Ac(a2-3)Gal(b1-4)GlcNAc
# Procedure, shortened: as §1
binder,measurement,setting,value
"AAA (Anguilla anguilla), Q7SIC1 (protein) VIPEGYTQENVAVRGKATQSAQLRGEHAANSEASNAIDGNRDSNFYHGSCTHSSGQANPWWRVDLLQVYTITSVTITNRGDCCGERISGAEINIGQHLASNGVNNPECSVIGSMATGETKTFHCPAPMIGRYVVTYLPTSESLHLCEVEVNVDKPAAA",glycan array binding signal (z-score),[1],1.96
same,glycan array binding signal (z-score),[2],2.29
same,glycan array binding signal (z-score),[3],-0.274
same,glycan array binding signal (z-score),[4],0.944
same,glycan array binding signal (z-score),[5],-0.298
same,glycan array binding signal (z-score),GlcNAc(b1-4)GlcNAc,2.2
same,glycan array binding signal (z-score),[6],5.55
same,glycan array binding signal (z-score),[7],7.88
same,glycan array binding signal (z-score),[8],6.77
same,glycan array binding signal (z-score),[9],-0.106
same,glycan array binding signal (z-score),[10],-0.023
same,glycan array binding signal (z-score),[11],0.003
same,glycan array binding signal (z-score),[12],-0.086
same,glycan array binding signal (z-score),[13],-0.098
same,glycan array binding signal (z-score),[14],-0.179
same,glycan array binding signal (z-score),[15],-0.183
same,glycan array binding signal (z-score),[16],-0.202
same,glycan array binding signal (z-score),[17],2.46
same,glycan array binding signal (z-score),[18],-0.102
